According to PubChem BioAssay AID463173 (ICCB-Longwood Screening Facility, Harvard Medical School, 2010):
In all, about 52,000 compounds went through this assay and about 4,300 (8.3%) were called active. This is one part of a sample in which actives are shown more often than they occur. Cut-off read from the data, not from the text of the source: active = survival mostly below about 52% (no sharp cut-off); inactive = mostly above about 56%.

The compounds below were run on DeltatarO mutant (assay: growth inhibition of S. aureus wild type versus tarO mutant, primary screen, teichoic acid synthesis inhibitors, RN4220, OD600 (AID 463173)). Details: OD600, 18 h, hits give low values, screened at 18.75 µg/mL (by protocol).

| Structure (SMILES) | survival |
| --- | --- |
| CC(C)COc1ccc(C(=O)Nc2nnc(S(=O)(=O)N(C)Cc3ccco3)s2)cc1 | 79% (inactive) |
| CCN1c2ccccc2-c2nc(SCC(=O)NCc3ccccc3)ncc2S1(=O)=O | 93% (inactive) |
| CCc1ccc(C(=O)c2cnc3ccc(F)cc3c2S(=O)(=O)c2ccccc2)cc1 | 123% (inactive) |
| CCCCSc1nnc2n(-c3cccc(C)c3)c(=O)c3c4c(sc3n12)CCCC4 | 1% (active) |
| CC(=O)N1CCc2cc(Br)cc(S(=O)(=O)NCCc3ccc(Cl)cc3)c21 | 45% (active) |
| CCOc1cc(Cn2c(-c3ccc(O)c(OCC)c3)nc3ccccc32)ccc1O | 73% (inactive) |
| COc1ccc(CCNC(=O)CCCCn2c(=O)c3ccccc3n(Cc3ccccc3C)c2=O)cc1OC | 95% (inactive) |
| O=C(CN1C(=O)CCn2nc(-c3ccccc3)cc21)NCc1ccccc1 | 106% (inactive) |
| O=C(Nc1ccc(O)c(-c2nc3ccccc3o2)c1)c1sc2ccccc2c1Cl | 105% (inactive) |
| O=C(Nc1cccc(F)c1)C1CCN(S(=O)(=O)c2cccc3nsnc23)CC1 | 83% (inactive) |
| CCOc1ccccc1NC(=O)c1ccc2c(c1)CCCN2S(C)(=O)=O | 81% (inactive) |
| COc1cc(-c2noc(CCC(=O)Nc3cc(C)ccc3C)n2)cc(OC)c1OC | 81% (inactive) |
| Cc1ccc(-c2nc(CS(=O)(=O)CC(=O)NCCc3ccccc3)c(C)o2)cc1 | 100% (inactive) |
| CCCCc1ccc(NC(=O)CSc2nc(=O)[nH]c3c2CCCC3)cc1 | 74% (inactive) |
| COc1ccc(-c2cc(C(F)(F)F)n3nc(-c4ccccc4)cc3n2)cc1OC | 61% (inactive) |
| CCc1nn2c(-c3ccco3)ccnc2c1-c1ccccc1 | 84% (inactive) |
| O=S1(=O)c2ccccc2-c2cc(Br)ccc21 | 79% (inactive) |
| CCCn1c(=O)c2sccc2n2c(CCCC(=O)Nc3ccc(Oc4ccc(Cl)cc4)cc3)nnc12 | 98% (inactive) |
| CCSc1nc2sc3c(c2c(=O)n1-c1ccc(C)c(Cl)c1)CCN(C(C)=O)C3 | 61% (inactive) |

| Structure (SMILES) | survival |
| --- | --- |
| Cn1c(NN)nc2c(c1=O)C1(CCCC1)Cc1ccccc1-2 | 59% (inactive) |
| COc1cc(C(=O)Nc2ccc(OCc3cc(=O)n4ccc(C)cc4n3)cc2)cc(OC)c1OC | 8% (active) |
| CCN(Cc1ccccc1)c1ncnc2c1cnn2-c1ccc(F)cc1 | 79% (inactive) |
| Cc1ccc(OCc2cc(=O)n3c4c(sc3n2)CCCC4)cc1C | 82% (inactive) |
| COc1ccc(-c2nc(C)c(CCNC(=O)c3ccc(C(F)(F)F)cc3)s2)cc1OC | -2% (active) |
| COc1ccccc1C1CC(=O)N(c2cccc(C(F)(F)F)c2)C2=C1C(=O)OC2 (configuration not stated) | 56% (inactive) |
| COCCNC(=O)CSc1nc2ccccc2nc1Cc1ccc(C)cc1 | 78% (inactive) |
| COc1cc(Cl)c(C)cc1NC(=O)CCn1cnc2onc(-c3ccc(F)cc3)c2c1=O | 77% (inactive) |
| CCOc1ccc2nc(NC(=O)c3nc(SCc4ccc(C)cc4)ncc3Cl)sc2c1 | 54% (inactive) |
| CCOC(=O)c1cc(-c2ccc(C)cc2)n(CCC(=O)NCc2ccccc2)c1C | 108% (inactive) |
| COc1ccccc1CNC(=O)CCS(=O)(=O)c1ccc2c(c1)CC(C)N2C(=O)C1CC1 (configuration not stated) | 8% (active) |
| CCCN(CCC)S(=O)(=O)c1ccc(C(=O)N2CCn3c4c(c5cc(C)ccc53)CCCC42)cc1 (configuration not stated) | 58% (inactive) |
| COc1ccc(N2CCN(C(=O)c3cc4cc5ccc(Cl)cc5nc4o3)CC2)cc1 | 86% (inactive) |
| COc1ccc(CCNC(=O)C(=O)NCC(c2ccc3c(c2)OCO3)N2CCOCC2)cc1 (configuration not stated) | 32% (active) |
| CCSc1nnc(C2CCCN(CC(=O)NC3CCCCC3C)C2)n1CC (configuration not stated) | 74% (inactive) |
| COc1ccc(NC(=O)Cn2c(=O)n(C(C)C)c(=O)c3oc4ccccc4c32)cc1Cl | 42% (active) |
| O=C(NCc1ccc(Cl)cc1)NCc1noc2ccccc12 | 41% (inactive) |
| COc1ccc(-c2cc(C(F)(F)F)nc(SCC(=O)NC(C)c3ccccc3)n2)cc1 (configuration not stated) | 60% (inactive) |
| COc1ccc(Cl)cc1NC(=O)c1sc2nc3n(c(=O)c2c1C)CCC3 | 76% (inactive) |

| Structure (SMILES) | survival |
| --- | --- |
| CCOC(=O)Cc1csc(NC(=O)CSc2nc3c(C)c(C)ccc3cc2C#N)n1 | 78% (inactive) |
| CCOC(=O)c1c(NC(=O)c2cc(-c3ccc(OC)c(OC)c3)on2)sc2c1CCCC2 | 52% (inactive) |
| O=C(c1cn(CC(=O)N2CCOCC2)c2ccccc12)C1CC1 | 90% (inactive) |
| O=C(Cn1c(-c2cccs2)cc2cc(Cl)ccc21)N1CCN(c2ccccc2)CC1 | 78% (inactive) |
| COc1ccc(Cn2c(CNS(=O)(=O)c3ccc4c(c3)CCCC4)nc3cccnc32)cc1 | 128% (inactive) |
| CCCc1cc(=O)oc2c(C)c3c(cc12)CN(CCc1ccc(Cl)cc1)CO3 | 39% (active) |
| Cc1cc(=O)[nH]c2nnc(SCC(=O)NC(C)(C)C)n12 | 77% (inactive) |
| Cc1nn(C(=O)COc2ccccc2)c(C)c1Sc1ccccc1 | 115% (inactive) |
| O=C(NC1CCCCC1)c1ccc(CSc2nc3cccnc3n2Cc2ccccc2)cc1 | 102% (inactive) |
| CC(C)CC(=O)Nc1ccc(Cl)c(-c2nc3ccccc3[nH]2)c1 | 39% (active) |
| Cc1ccc(NC(=O)/C(C#N)=C/c2cc(C)n(-c3ccc(F)cc3)c2C)cc1C | 65% (inactive) |
| CC(=O)c1ccc(NC(=O)CC2Nc3cccc4cccc(c34)NC2=O)cc1 (configuration not stated) | 72% (inactive) |
| O=C1OC(Nc2ccc3ncccc3c2)c2ccccc21 (configuration not stated) | 30% (active) |
| CCC(C)NC(=O)c1cccc(NC(=O)c2nsc3ccccc23)c1 (configuration not stated) | 74% (inactive) |
| Cc1cccc(-n2nc(C)c(C(=O)N3CCN(c4ccccc4)CC3)c2-n2cccc2)c1 | 66% (inactive) |
| COc1ccccc1C(=O)N(Cc1ccco1)Cc1ccccc1F | 60% (inactive) |
| COc1ccc(-c2cc(C)no2)cc1S(=O)(=O)N1CCc2ccccc21 | 67% (inactive) |
| COc1ccccc1CNc1nc2ccccc2c2nc(-c3cccc(C)c3)nn12 | 24% (active) |
| Cc1ccc(NC(=O)c2ccco2)nc1 | 108% (inactive) |
